Only some compounds are listed: those with a hit (about 4.6% of all), similar ones and a draw of the others.
D1 ag = Allosteric Agonists of the Human D1 Dopamine Receptor: qHTS; D(1A) dopamine receptor (Homo sapiens), P21728; HEK293 T-REx D1 cells, calcium flux, agonist mode; activation, % at 2 µM; 1% of 360,000 active; AID 504660, 2011; in the data active = activation above about 30%; also: 0% is about no effect
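Tetracycline-induced HEK293 TREx D1 cells, force-coupled to calcium signalling, were dye-loaded with a no-wash calcium kit. Compound was pin-added after a 10 s baseline. Fluorescence was read kinetically at 1 cycle/s for 180 s, with calcium rises flagged as agonism.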
D1 antag = Antagonist of Human D 1 Dopamine Receptor: qHTS. D(1A) dopamine receptor (Homo sapiens), P21728. HEK293 TREx D1 cells, calcium flux, dopamine EC80; hits give low values. activity change, negative = inhibition, % at 10 µM. 3.2% of 360,000 active. AID 504652, 2011; in the data active = activity change below about -30%; also: % is scaled to controls: 0 for no effect and ±100 for the full control effect
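Antagonism measured as reduced calcium response to an EC80 dopamine addition following 180 s compound pre-read; cells were inducible HEK293 Trex D1 plated overnight at 30 C, read kinetically at 1 cycle/sec.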
TRHR agonist-1 = qHTS for Small Molecule Agonists and Allosteric Enhancers of Human TRH Receptor: Primary Screen for Agonists; TRHR cells, calcium flux fluo-8, FDSS agonist mode; activation, % at 2 µM; 0.18% of 360,000 active; in the data active = activation above about 30%; also: 0% is about no effect
Target sequence (P34981 whole entry, looked up): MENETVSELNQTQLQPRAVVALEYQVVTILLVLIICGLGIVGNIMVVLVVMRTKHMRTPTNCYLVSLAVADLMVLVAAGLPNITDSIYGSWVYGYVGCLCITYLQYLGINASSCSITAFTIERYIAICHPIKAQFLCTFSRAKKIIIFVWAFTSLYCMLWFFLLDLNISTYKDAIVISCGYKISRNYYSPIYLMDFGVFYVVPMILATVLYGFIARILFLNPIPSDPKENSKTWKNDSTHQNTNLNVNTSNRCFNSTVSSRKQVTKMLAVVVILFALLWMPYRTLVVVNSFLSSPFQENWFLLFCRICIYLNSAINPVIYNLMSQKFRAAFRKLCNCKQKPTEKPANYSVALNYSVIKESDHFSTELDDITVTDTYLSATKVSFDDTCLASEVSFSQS
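In this calcium-flux screen, cells bearing human TRHR are dye-loaded with fluo-8, baselined for 10 cycles, then exposed to library compounds; positive kinetic calcium responses during the agonist phase mark hits, with TRH as control.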
TRHR enhancer-1 = qHTS for Small Molecule Agonists and Allosteric Enhancers of Human TRH Receptor: Primary Screen for Enhancers; TRHR cells, fluo-8 calcium fluorescence, EC20 TRH enhancement; enhancement, % at 2 µM; 0.66% of 360,000 active; in the data active = enhancement above about 30%; also: 0% is about no effect
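TRHR-expressing cells loaded with fluo-8 calcium dye were read kinetically (ex 480/em 530) during compound addition, then stimulated with an EC20 of TRH (10 nM final). Enhancement of the Gq-mediated intracellular calcium response was scored.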
D1 potentiator = Potentiators of Human D1 Dopamine Receptor: qHTS; D(1A) dopamine receptor (Homo sapiens), P21728; potentiation, % at 10 µM; 0.036% of 360,000 active; HEK293 TREx D1 cells, calcium flux, dopamine EC20 potentiation; in the data active = potentiation above about 30%; also: 0% is about no effect
TRHR enhancer-2 = qHTS for Small Molecule Agonists and Allosteric Enhancers of Human TRH Receptor: Confirmation Screen for Enhancers; shares compounds with TRHR enhancer-1; TRH receptor cell assay, enhancer confirmation qHTS; activity change, negative = inhibition, % at 46.1 µM; 970 tested, under 10 active; AID 493076, 2011;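 also: compound effect scored on response to added TRH at EC20 of 10 nM; 0% is about no effect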
TRHR agonist-2 = qHTS for Small Molecule Agonists and Allosteric Enhancers of Human TRH Receptor: Confirmation Screen for Agonists; shares compounds with TRHR enhancer-1; TRHR-expressing cells, agonist activation read-out; Potency, µM (series often up to 46.1 µM), for the others: top-dose activation, usual class: activators; 8% of 970 active; AID 493078, 2011; also: potency is read from the fitted curve at half-maximal effect; 0% is about no effect; nearly all actives have a fitted effect of over 75% in size
Numbers without * were called inactive; ? = inconclusive; / = no result given. Unless noted, calls follow the shape of the dose curve; as a rule, active = well fitted curve in the direction sought with a large enough effect; inconclusive = small, poorly fitted or top-dose-only effect, or another doubt; inactive = no such curve, though single readings can be large; an effect the other way counts as inactive or inconclusive.

SMILES	D1 ag	D1 antag	TRHR agonist-1	TRHR enhancer-1	D1 potentiator	TRHR enhancer-2	TRHR agonist-2
COc1cccc(N2CCN(c3ncnc4c3nc3n4CCCCC3)CC2)c1	6.2	-14.0	-0.7	-4.7	0.2	/	/
O=C(CN1CCN(c2ccccc2F)CC1)c1ccc(O)cc1O	2.7	-8.0	0.5	94.5*	-5.8	-6.9	-0.6%
CC(Oc1ccccc1F)C(=O)NNC(=O)CC(C)c1ccccc1 (stereo unspecified)	1.5	8.6	-0.3	0.7	-3.5	/	/
CCOc1ccccc1-c1c2cc(O)c(=O)cc-2oc2cc(O)c(O)cc12	53.0*	11.8	30.7*	0.9	-3.2	-14.9	0.731µM*
Cc1cccc(OCC(=O)NCCc2nc3ccccc3[nH]2)c1C	1.5	-4.8	0.1	3.0	-2.0	/	/
O=C(CSc1ccc(-c2ccc(F)cc2)nn1)N1CCOCC1	5.8	0.4	0.0	49.7*	4.2	-5.1	1.0%
CCc1nc(Nc2ccncc2)c2oc3ccccc3c2n1	2.5	11.2	0.0	47.0*	0.0	-5.0	-0.5%
COc1ccc(C(=O)N/N=C(/C)c2cccc(NC(=O)c3ccncc3)c2)cc1OC	2.8	3.0	0.4	7.8	-2.5	/	/
CC(CCCC(C)(C)O)NC(=O)c1ccc2oc(CCc3ccccc3)nc2c1 (stereo unspecified)	6.9	4.2	0.0	-2.5	-1.0	/	/
Cc1cc(OC(C)C(=O)N2CCC(c3nc4ccccc4o3)CC2)ccc1Cl (stereo unspecified)	0.9	2.4	0.5	-3.9	-0.4	/	/
COc1ccc(NC(=O)CN(C)C(=O)CNC(=O)c2sc3ccccc3c2Cl)cc1	0.6	-1.0	0.1	44.7*	-8.7	0.8	1.2%
CCCCc1cc(=O)oc2cc(OCC(=O)N(CC)CC)c(Cl)cc12	2.9	5.3	-0.1	65.6*	-7.7	-5.4	0.3%
CCCN1C(=O)c2ccccc2NC1c1ccc(Cl)c(Cl)c1 (stereo unspecified)	2.4	-2.5	-1.3	74.4*	-2.8	-12.9	-0.6%
Cc1ccc(-c2noc(CNC(=O)c3ccc(C)c(Cl)c3)n2)cc1	15.6	3.0	1.7	-3.5	-0.2	/	/
COc1ccc(OCCNC2CCCC2)cc1	2.7	-6.4	0.5	0.5	8.6	/	/
Cc1ccc(N(CC(=O)Nc2ccc(Br)cc2)S(=O)(=O)c2cccs2)cc1	5.3	-5.1	0.7	1.9	2.0	/	/
CSc1ccccc1OCc1cc(C(=O)N(C)C2CCCc3ccccc32)no1 (stereo unspecified)	3.5	30.2	0.5	-0.7	-1.0	/	/
CC(C)c1c(C(=O)N/N=C/C=C/c2ccccc2)nnn1-c1nonc1N	19.1	6.1	-0.3	76.1*	-6.6	9.0	1.4%
CCc1cccc(NC(=O)CN2CCCN(Cc3cccc(C)c3)S2(=O)=O)c1	4.9	-1.4	-0.8	4.3	0.8	/	/
COc1cc(OC)cc(C(=O)NCc2cc(C)nc3ccccc23)c1	4.6	-2.7	33.1*	-1.9	10.8	-7.6	0.7%
Cc1ccc2c(c1)C(=O)C(=O)N2Cc1ccc(OCCC(C)C)cc1	1.8	-5.3	-2.1	2.9	-1.4	/	/
CCOC(=O)C1=C(CNCCc2ccc(Cl)cc2)NC(=O)NC1c1ccc2c(c1)OCO2 (stereo unspecified)	2.5	8.5	0.4	41.4*	-1.6	7.0	?
COC(=O)c1cc(S(=O)(=O)N2CCN(c3cccc(C)c3C)CC2)c[nH]1	8.2	-2.6	0.2	48.2*	-20.1	-7.4	-0.6%
